According to PubChem BioAssay AID1025 (Sanford-Burnham Center for Chemical Genomics, 2008):
The campaign covered roughly 96,000 compounds. Fewer than 10 were called active.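 The calls were made as follows: active = activation factor of at least 2 at 5 µM in the primary screen; inactive = the rest.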 These entries were drawn from the full list.

These molecules were tested against Cytochrome P450 2C19 (Homo sapiens) (UniProt P33261) (assay: enhancers of cytochrome P450 2C19 turnover – biochemical, luminescence, primary screen (AID 1025;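 also: 0 = wells with 2.5 mM tranylcypromine and 1 = vehicle-only wells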)). Settings: recombinant CYP2C19, luciferin-H EGE luminescence; at 5 µM; stronger effect = higher value; 0 = fully inhibited enzyme, 1 = untreated enzyme.
Chain of Cytochrome P450 2C19 (Homo sapiens) (P33261 whole entry, looked up): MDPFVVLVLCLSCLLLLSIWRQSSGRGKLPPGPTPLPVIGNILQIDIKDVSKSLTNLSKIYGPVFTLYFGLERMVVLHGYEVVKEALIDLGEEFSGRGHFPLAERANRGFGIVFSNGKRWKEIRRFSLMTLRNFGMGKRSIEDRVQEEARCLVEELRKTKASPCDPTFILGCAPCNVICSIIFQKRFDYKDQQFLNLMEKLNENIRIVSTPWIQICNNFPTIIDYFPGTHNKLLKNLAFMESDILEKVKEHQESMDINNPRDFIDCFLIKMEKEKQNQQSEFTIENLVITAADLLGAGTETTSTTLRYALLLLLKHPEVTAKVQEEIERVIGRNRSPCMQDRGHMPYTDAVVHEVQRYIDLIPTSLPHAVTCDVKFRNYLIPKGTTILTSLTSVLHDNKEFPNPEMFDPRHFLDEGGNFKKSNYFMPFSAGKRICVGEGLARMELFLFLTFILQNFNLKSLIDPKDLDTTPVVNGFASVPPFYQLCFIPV

Activation factor, inactive:
CCC(C)NC(=O)c1c(N)n(/N=C/c2cccs2)c2nc3ccccc3nc12 (centres undefined) 0.9
Cc1ccc(C(=O)N2CCN(C(=O)N3CCOCC3)CC2)cc1 0.9
Cc1cccc(NC(=O)/C(=C\c2ccco2)NC(=O)c2ccccc2)c1 0.9
CC(C)Oc1ccc(CCc2n[nH]c(=S)n2Cc2ccccc2)cc1 0.8
CCOC(=O)/C(=C\c1ccc([N+](=O)[O-])cc1)C(=O)c1cc(C(C)=O)c(Nc2ccccc2)s1 0.4
CCOc1cccc(SCc2noc(C(=O)NC(C)C)c2C(=O)O)c1 0.9
Cc1cccc(C(=O)NCCCN2CCCC2=O)c1 0.8
COc1ccc(C(=O)NNC(=O)c2cnccn2)cc1[N+](=O)[O-] 0.9
Cc1cc(=O)[nH]c(SCc2cccc(F)c2)n1 0.9
COc1ccc(NC(=O)/C(Cl)=C(/Cl)S(=O)Cc2ccc(C)cc2)cn1 (centres undefined) 0.7
COc1ccc(/C=C2\CCCC3C2=NN(C(=O)c2scnc2C)C3c2ccc(OC)cc2)cc1 (centres undefined) 0.7
Cc1ccccc1-n1nc(C)c2cc(C(=O)NC3CC3)sc21 0.4
Cc1onc(-c2c(Cl)cccc2Cl)c1C(=O)c1c[nH]c(C(=O)NC2CC2)c1 1
Cc1cccc(C(=O)Nc2ccc(C(=O)/C=C/c3cccs3)cc2)c1 1
CCOc1ccc(S(=O)(=O)NCCSc2ccccc2)cc1 0
CN(C)S(=O)(=O)c1ccc(N2CCCC2)c(C(=O)NCc2ccccc2)c1 0.4
COc1ccc(C(=O)Nc2nc(-c3ccc(OC)cc3)c(-c3ccc([N+](=O)[O-])cc3)s2)cc1 0.9
Cc1nn(Cc2ccccc2Cl)c(C)c1NC(=O)Cn1nc([N+](=O)[O-])c(Cl)c1C 1
COC(=O)Nc1sc2nc(C)cc(C)c2c1-n1cccc1 0.8
CCCc1nnc(NC(=O)c2cccs2)s1 0.9
O=C1Nc2ccc(Br)cc2/C1=N/N=C/C1=C(N2CCOCC2)C(=C\c2ccccc2)/CC1 1
O=C(N/N=C\c1cccc(Br)c1)c1ccccc1-n1cccc1 0.3
CC(=O)N1Cc2ccccc2CC1C(=O)O (centres undefined) 1.2
O=C(c1cccc(N2CCCC2=O)c1)N1CCOCC1 1.1
Cc1nn(CCOc2ccccc2)c(=O)n1-c1ccccc1F 0.5
O=C(NCc1ccccc1)[C@@H]1CSC2c3ccccc3C(=O)N21 (some centres undefined) 0.2
N=c1ccn(CC(=O)NC(N)=O)c2ccccc12 1.1
CCC(=O)c1c[nH]c(C(=O)NCC2CCCO2)c1 (centres undefined) 1
COc1ccc(Nc2nc(Cl)nc(NCc3ccco3)n2)cc1 1
CN(C)/C=C/C(=O)c1ccccc1F 1.1
C=CCn1c(Cn2nnc3ccccc32)nnc1SCC(=O)N/N=C/c1cc(Br)cc(OC)c1O 0.8
COC(=O)CCSc1cc([N+](=O)[O-])cc2c1c(C1OCCS1)nn2-c1ccccc1 (centres undefined) 0.9
NC(=O)c1nsc(C(=O)N(CC(=O)NCc2ccc(F)cc2)Cc2ccco2)c1N 0.8
CCNC(=O)NC(=O)C(C)OC(=O)c1cc(S(=O)(=O)N2CCCCCC2)ccc1OC (centres undefined) 0.3
CCOC(=O)c1c(-c2ccccc2)csc1NC(=S)NC(=O)c1ccccc1 1.1
CCCNC(=O)c1ccccc1NC(=O)CSCc1ccc(OC)cc1 0.5
CC(C)NC(=O)C(=O)N/N=C/c1ccco1 1.1
CC(C)CCNC(=O)CC1C(=O)N(Cc2ccccc2)C(C)c2nc3ccccc3n21 (centres undefined) 0.1
CCCCc1nc(NCCN)c(C#N)c2c1CSC(C)(C)C2 0.7
Cc1ccc(S(=O)(=O)NCC(C)NS(C)(=O)=O)cc1 (centres undefined) 0.8
O=C(Nc1ccc(Sc2ccc(Br)cc2)cc1)c1ccco1 0.9
CCCn1nnnc1NC(=O)COc1ccc(Cl)cc1C 0.3
Cc1ccc(N(CC(=O)Nc2cccc(N(C)S(C)(=O)=O)c2)S(C)(=O)=O)cc1 1
O=C(NCCCCCCNC(=O)NCc1ccco1)NCc1ccco1 1.1
CCCCNC(=O)CCn1c(=S)[nH]c2cc3c(cc2c1=O)OCO3 0.6
CCC(=O)OCc1c(C(F)(F)F)nn(C)c1Oc1cccc(C(F)(F)F)c1 0.4
COc1ccc(N(CC(=O)N/N=C/c2cccs2)S(=O)(=O)c2ccc(OC)c(OC)c2)cc1 0
CCc1c(C)sc(NC(=O)c2cccs2)c1C(N)=O 0.2
Cc1nnc(NCCO)c2ccccc12 0.9
COc1cc(/C=N/NC(=O)Nc2ccccc2)ccc1OCCOc1ccccc1C 1
Cc1[nH]nc(-c2ccc(OCc3cnn(-c4ccccc4)c3)cc2O)c1Oc1ccc(Cl)cc1 0.8
COc1ccc2c(c1)SC(C)CC2=O (centres undefined) 0.2
COC(=O)Nc1ccc(S(=O)(=O)N2CCN(CCN3C(=O)C4C5C=CC(C5)C4C3=O)CC2)cc1 (centres undefined) 0.9
Cc1ccc(O)c(CNc2nc3ccccc3n2C)c1 0.6
CSc1ccc(CCNC(=O)C2CCN(c3nnc(-n4cccc4)s3)CC2)cc1 0.7
O=C(CCc1ccc(S(=O)(=O)NC2CCCCC2)cc1)NCc1ccccc1 0.4
O=c1[nH]c2c(c(=O)n1Cc1ccccc1)CCC2 1
Cc1ccc2nc(/C(C#N)=C\c3ccc(OC(=O)c4cccs4)cc3)[nH]c2c1 0.5
O=C(/C=C/c1ccccc1)c1ccoc1 0.7
CN1C2CCC1/C(=C\c1ccccc1Cl)C(=O)/C2=C\c1ccccc1Cl 1.1
CC(N=Cc1nc(-c2ccccc2)oc1O)c1ccccc1 (centres undefined) 0.3
O=C(NCN1CCN(CCO)CC1)c1cnccn1 1.1
CC(Oc1ccc(Cl)cc1Cl)C(=O)/C=C/N(C)C (centres undefined) 0.4
CN(C)/C=C(\C#N)C(=O)c1cccnc1Oc1cccc(F)c1 0.6
